# Only some compounds are listed: those with a hit (about 3.7% of all), similar ones and a draw of the others.
# TIM10 inh: TIM10 yeast growth inhibition | 330,000 tested, 1.4% active | AID 463195 | S. cerevisiae TIM10 strain growth, BacTiter-Glo luminescence, 24 h | inhibition, % at 10 µM;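 active = inhibition of 40% or more at the single tested concentration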;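 note: wild-type TIM10 isogenic control strain grown at permissive 25 °C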
# tim23-1 inh: growth inhibitors of tim23-1 mutant yeast. S. cerevisiae tim23-1 growth, BacTiter-Glo luminescence, 24 h. inhibition, % at 20 µM. 330,000 tested, 1.3% active;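 active = growth inhibition of the mutant yeast at or above 50%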;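 note: temperature-sensitive mutant grown at 25 °C; plate controls were DMSO-treated mutant yeast for no effect and medium wells lacking yeast for full effect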
# PfHsp90 yeast 2: inhibits growth of yeast expressing Plasmodium falciparum Hsp90. S. cerevisiae expressing PfHsp90, BacTiter-Glo ATP, 48 h; yeast lacking PDR1 and PDR3 efflux regulators. inhibition, % at 9.4 µM. 310,000 tested, 0.32% active. AID 504621;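 active = every replicate shows inhibition above about 80%, whatever the replicate mean, limit read from the data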;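 note: 0% = DMSO neutral controls and 100% = 20 µM radicicol positive controls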
# NALP3 yeast inh: NALP3 inhibition in yeast; Yeast reconstituted NLRP3/ASC/caspase-1, beta-gal luminescence, 24 h; inhibition, % at 10 µM; 330,000 tested, 0.39% active;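 active = inhibition of 50% or more; inactive = inhibition below 50%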;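 note: plate controls were induced DMSO wells for no effect and uninduced yeast grown without galactose for full effect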
# tim10-1 inh: inhibits growth of tim10-1 mutant yeast. S. cerevisiae tim10-1 ts strain growth, BacTiter-Glo, 24 h. inhibition, % at 20 µM. 330,000 tested, 2.2% active. AID 463190;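 active = inhibition of at least 40%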;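 note: mutant grown at 25 °C; 0% = DMSO wells with yeast and 100% = wells holding no yeast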
# tim23-1 conf: tim23-1 yeast growth inhibition, confirmed; shares compounds with tim23-1 inh; S. cerevisiae tim23-1 growth, BacTiter-Glo luminescence, 24 h; inhibition, % at 20 µM; 4,400 tested, 83% active; AID 463218;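 active = inhibition above about 39% in either of two replicate wells at 20 µM, limit read from the data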;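 note: temperature-sensitive tim23-1 mutant grown at 25 °C; 0% = DMSO wells with yeast and 100% = medium wells without yeast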
# An asterisk follows results filed as active; nt = not tested or not shown.
SMILES,TIM10 inh,tim23-1 inh,PfHsp90 yeast 2,NALP3 yeast inh,tim10-1 inh,tim23-1 conf
Cc1ccc(/C(N)=N/OC(=O)c2cccc(Cn3cc(C(F)(F)F)ccc3=O)c2)cc1,23.2,58.7*,-3.8,30.5,39.1,60.5*
CCOC(=O)CNC(=O)Cn1cnc2ccc(S(=O)(=O)N3CCC(C)CC3)cc2c1=O,-2.5,1.7,3.8,8.8,13.4,nt
COC(=O)c1ccsc1NC(=O)CSc1nnnn1Cc1ccccc1,10.7,50.9*,-1.7,20.9,34.9,37.5
Oc1ccccc1/C=N/NC(=S)NC1CC2CC1C1C=CCC21 (stereo not drawn),24.6,73.8*,-22.5,28.0,31.1,48.9*
CCN(CC)C(=O)[C@H]1C[C@H](CC(=O)NCCC2=CCCCC2)C(=O)N2CCc3c([nH]c4ccc(Cl)cc34)[C@]12C,-1.1,58.4*,59.5,nt,16.0,32.7
COC(=O)c1ccc(-n2c(C)cc(C(=O)CCl)c2C)cc1,33.2,52.4*,-71.1,-72.6,7.4,30.1
COc1cc(Nc2cccc[n+]2C)cc(OC)c1OC,-20.2,-6.1,-8.0,4.8,5.3,nt
CN(C)/C=C1/Sc2ccccc2C1=O,-0.9,11.7,-4.7,-2.1,7.1,nt
O=C(C1=C(c2ccccc2)C(=O)c2ccccc2C1=O)c1ccccc1,nt,nt,-28.4,nt,nt,nt
O=C(O)c1ccc(Cn2cnc3c(=O)[nH]cnc32)cc1,nt,nt,-1.4,nt,nt,nt
O=C(Nc1cccc(OC(=O)c2ccc(Br)o2)c1)c1ccccc1,35.6,64.2*,-11.6,21.8,24.1,57.3*
O=S(=O)(Nc1cccc2ccccc12)c1cccs1,23.2,23.5,5.8,-16.8,29.0,nt
Cc1ccc(CSc2nnc(-c3cccc(S(=O)(=O)N4CCOCC4)c3)n2C2CCCC2)cc1,17.4,51.7*,-1.2,1.7,14.7,42.6*
Cc1ccc(/C=N/NC(=O)c2cc3c(ccc4ccccc43)o2)o1,14.0,56.5*,13.4,48.1,-33.3,46.1*
Cc1ccc(N/C=C/C(=O)c2cccs2)cc1,13.2,55.7*,10.6,16.4,-12.2,56.7*
O=C(CSc1nc2ccccc2o1)N/N=C/c1ccc(C(=O)O)cc1,-2.6,18.9,-18.5,0.7,6.3,nt
Cc1cccc(NC(=O)CCCN2C(=O)c3cccc4cccc(c34)C2=O)c1,4.9,9.7,-8.5,9.0,18.5,nt
Cn1cc(C(=O)c2ccc(Cl)cc2)cc1-c1nc2ccccc2n1C,3.1,64.0*,nt,19.2,23.0,48.1*
Cc1ccc2[nH]c3c(c2c1)CN(C(=O)CN1CCN(c2cccc(C)c2C)CC1)CC3,28.5,60.1*,23.8,9.9,10.9,39.0
COc1ccc(OC)c(NC(=O)c2cc(-c3cc(C)cc(C)c3O)n[nH]2)c1,8.3,-2.8,2.5,-10.0,-2.5,nt
Cc1ccc(F)cc1NS(=O)(=O)c1ccc(Cl)s1,27.6,50.6*,-3.5,-27.6,39.9,49.8*
O=C(NC(=S)NC1CCCCC1)c1ccccc1,28.6,62.4*,-22.4,31.7,33.3,55.5*
O=C(Cc1ccc(Br)cc1)NCCc1ccc(Cl)cc1Cl,12.0,17.7,-16.6,21.3,9.6,nt
C=CCn1ccc(=NC=C(C#N)C#N)c2ccccc21,22.5,24.6,-16.9,25.7,25.9,nt
O=C1CN(C(=O)/C=C/c2ccc(Cl)cc2)c2ccccc2N1,17.8,39.1,-10.3,13.5,-1.1,nt
SMILES,TIM10 inh,tim23-1 inh,PfHsp90 yeast 2,NALP3 yeast inh,tim10-1 inh,tim23-1 conf
Oc1ccccc1/C=N/Nc1nc2ccccc2o1,26.4,14.4,-48.4,27.9,9.8,nt
Cc1nc2ccccc2nc1Nc1cccc(Cl)c1,26.2,61.0*,-58.8,18.0,38.9,41.4*
O=S(=O)(Cc1ccc(Cl)cc1)Nc1ccc2c(c1)OCO2,38.4,59.2*,10.1,34.1,35.5,48.6*
COc1ccccc1-c1oc2ccccc2c1C#CCO,4.5,6.6,-23.0,-17.8,7.4,nt
COc1ccc(CCNC(=O)CSc2nnc(CNC(=O)c3c(F)cccc3Cl)o2)cc1OC,-12.8,8.8,12.6,2.7,19.0,nt
O=C(/C=C\Nc1cccc(F)c1)c1cccs1,23.6,53.3*,-8.8,33.4,8.1,50.7*
